High-throughput results (PubChem)
Rows were chosen to be rich in hits. Some 9.8% of all compounds tested hit in one or more screens of this group.
ALDH1A1 block: ALDH1A1 (human) enzyme inhibition; P00352; Purified ALDH1A1, NADH fluorescence, propionaldehyde substrate; Potency, µM (titrated, usually from 75.3 µM), usual class: inhibitors; 7.3% of 220,000 active; AID 1030; active = well fitted inhibition curve with a large enough effect, not every such curve was filed as active; inconclusive = small, poorly fitted or top-dose-only effect, or another doubt; inactive = no such curve, though single readings can be large or run the other way
HttQ103 aggreg: mutant huntingtin aggregation inhibition; PC12 HttQ103-GFP aggregates, Acumen cytometry, 40 h; Potency, µM (highest dose often 46.1 µM), actives largely listed as inhibitors; 1.1% of 220,000 active; AID 1688; note: nearly all actives have a fitted effect of over 60% in size
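Inducible Q103 Huntingtin exon 1–GFP PC12 line, 1500 cells/well in phenol red free DMEM with 5% equine and 5% calf serum. Tebufenozide 100 nM induced expression; compounds titrated; aggregates quantified by cytometry.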
HPGD inh: blocks human HPGD enzyme activity. P15428. purified HPGD, NADH fluorescence kinetic, PGE2 substrate. Potency, µM, most hits filed as inhibitors. 4.3% of 150,000 active; active = well fitted inhibition curve with a large enough effect, not every such curve was filed as active; inconclusive = small, poorly fitted or top-dose-only effect, or another doubt; inactive = no such curve, though single readings can be large or run the other way
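NADH formation kinetics: reaction with 30 uM PGE2 and 1 mM NAD+ (final), 20 nM enzyme, Tris-HCl pH 8 with Tween 20, after 15 min compound preincubation at room temperature. Fluorescence change, last versus first of five reads.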
HTT cytoprotect: cytoprotection in Huntington HTT-Q103 PC12 cell model; AID 1471; 0.14% of 230,000 active; Potency, µM (highest dose often 56.4 µM), actives largely listed as activators; PC12 HTT-Q103 induced, cytoprotection, ATP luminescence, 40 h; note: nearly all actives have a fitted effect of over 45% in size
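PC12 cells stably carrying ecdysone-inducible Htt exon 1 (Q103)–GFP were induced with 100 nM tebufenozide (final) alongside library compounds in a dose series. Cytoprotection was scored as retained ATP by ATPlite luminescence.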
JMJD2E inh: inhibitors of human JMJD2E histone demethylase; Potency, µM (top dose mostly 57.1 µM), actives largely listed as inhibitors; AID 2147; 1.6% of 230,000 active; JMJD2E catalytic domain, FDH-coupled NADH fluorescence (FDH is formaldehyde dehydrogenase); note: nearly all actives have a fitted effect of over 50% in size
CBFb-RUNX1 inh: CBF-beta/RUNX1 interaction disruption | Q01196+Q13951 | AlphaScreen CBFb-His/RUNX1-biotin binding, biochemical | Potency, µM (series often up to 59.8 µM), hits mostly inhibitors | 230,000 tested, under 10 active
Target sequence (Q01196 whole entry, looked up): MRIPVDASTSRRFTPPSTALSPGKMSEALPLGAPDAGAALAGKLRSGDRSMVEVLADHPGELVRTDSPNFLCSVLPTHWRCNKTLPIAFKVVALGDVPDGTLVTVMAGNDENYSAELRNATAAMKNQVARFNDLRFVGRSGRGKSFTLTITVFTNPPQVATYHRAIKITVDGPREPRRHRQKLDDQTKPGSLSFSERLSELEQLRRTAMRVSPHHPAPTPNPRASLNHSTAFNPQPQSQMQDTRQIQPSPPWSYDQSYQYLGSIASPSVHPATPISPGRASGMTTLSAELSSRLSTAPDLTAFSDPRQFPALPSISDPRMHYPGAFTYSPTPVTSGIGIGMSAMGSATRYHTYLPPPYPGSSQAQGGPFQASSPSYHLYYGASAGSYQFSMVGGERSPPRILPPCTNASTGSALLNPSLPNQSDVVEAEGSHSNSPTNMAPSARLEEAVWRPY
Target sequence (Q13951 whole entry, looked up): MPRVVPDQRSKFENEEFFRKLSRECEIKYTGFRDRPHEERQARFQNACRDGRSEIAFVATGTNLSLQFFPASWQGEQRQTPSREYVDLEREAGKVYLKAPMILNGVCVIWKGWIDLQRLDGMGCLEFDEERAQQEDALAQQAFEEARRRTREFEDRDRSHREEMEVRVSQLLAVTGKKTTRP
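Compounds were screened at multiple concentrations against a preformed CBF-beta(His)/RUNX1(biotin) complex (30 nM of each) for 15 min at room temperature, followed by 90 min with nickel and streptavidin beads and AlphaScreen reading.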
Numbers stand for hits; [ ] = remark or other dose. Unless noted, calls come from the whole dose curve; as a rule, active = well fitted curve in the direction sought with a large enough effect; inconclusive = small, poorly fitted or top-dose-only effect, or another doubt; inactive = no such curve, though single readings can be large; an effect the other way counts as inactive or inconclusive.

CN(C)C=Nc1ncc2c3ccccc3n(Cc3ccccc3)c2c1C#N was read as ALDH1A1 block inconclusive, HttQ103 aggreg inactive, HPGD inh inconclusive, HTT cytoprotect inactive, JMJD2E inh inconclusive and CBFb-RUNX1 inh inactive.
CCOC(=O)c1c(-c2ccc(C)cc2)csc1NC(=O)CCN1CC(C)OC(C)C1 (stereo unspecified) was read as ALDH1A1 block inactive, HttQ103 aggreg inactive, HPGD inh inconclusive, HTT cytoprotect inactive[10 µM], JMJD2E inh inactive and CBFb-RUNX1 inh inactive.
Screening CN(C)C(=O)c1ccc(-c2nc(N(C)Cc3ccco3)c3ccccc3n2)cc1 returned ALDH1A1 block inconclusive, HPGD inh 12.6µM, HTT cytoprotect inactive and JMJD2E inh inactive.
For CC1(C)CC(=O)C=C(Nc2ccccn2)C1 the results were ALDH1A1 block 8.9µM, HttQ103 aggreg inactive, HPGD inh inactive, HTT cytoprotect inactive[10 µM], JMJD2E inh inactive and CBFb-RUNX1 inh inactive.
CC(=O)NCCC(=O)Nc1ccc(C(N)=O)cc1 was read as ALDH1A1 block inactive, HttQ103 aggreg inactive, HTT cytoprotect inactive, JMJD2E inh inactive and CBFb-RUNX1 inh inactive.
`COc1cccc(OC)c1C1=NC(C)(C)CO1` gave HttQ103 aggreg inactive[9.22 µM], HTT cytoprotect inactive[10 µM], JMJD2E inh inactive and CBFb-RUNX1 inh inactive.
Screening Cc1cc(C)c(C)c(S(=O)(=O)N2CCN(c3ccc(O)cc3)CC2)c1C returned ALDH1A1 block 22.4µM, HttQ103 aggreg inconclusive, HTT cytoprotect inactive, JMJD2E inh inactive and CBFb-RUNX1 inh inconclusive.
COc1cc(C)c(NC(=S)Nc2ccc(Cl)c(Cl)c2)cc1OC was read as ALDH1A1 block 8.91µM, HttQ103 aggreg inconclusive, HPGD inh 15.8µM, HTT cytoprotect inconclusive, JMJD2E inh inactive and CBFb-RUNX1 inh inactive.
Cn1cccc1Cc1nnc(SCC(=O)N2CCCCCC2)n1CCc1ccccc1 was read as ALDH1A1 block 25µM, HttQ103 aggreg inactive, HPGD inh inactive, HTT cytoprotect inactive, JMJD2E inh inactive and CBFb-RUNX1 inh inactive.
Screening Cc1ccc(N(C(=O)C2CCCO2)C2C=CS(=O)(=O)C2)cc1Cl (stereo unspecified) returned ALDH1A1 block inactive, HttQ103 aggreg inactive, HPGD inh inactive, HTT cytoprotect inactive, JMJD2E inh inactive and CBFb-RUNX1 inh inactive.
COc1ccc(OC)c(S(=O)(=O)N2CCC(C(=O)NCCc3ccccc3)CC2)c1 was read as ALDH1A1 block 5µM, HttQ103 aggreg inactive, HPGD inh inactive, HTT cytoprotect inactive, JMJD2E inh inactive and CBFb-RUNX1 inh inactive.
CSc1ccccc1C(=O)C1CCCN(C(=O)c2cc(C(C)C)no2)C1 (stereo unspecified) was read as ALDH1A1 block 18µM, HttQ103 aggreg inactive[9.22 µM], HTT cytoprotect inactive[10 µM], JMJD2E inh inactive and CBFb-RUNX1 inh inactive.
For O=C(COc1cccc2ccccc12)N/N=C/c1ccc(Sc2nc3ccccc3s2)o1 the results were ALDH1A1 block inconclusive, HttQ103 aggreg inactive, HPGD inh 28µM, HTT cytoprotect inactive, JMJD2E inh inconclusive and CBFb-RUNX1 inh inactive.
`O=C(CCNc1cccc(C(F)(F)F)c1)c1ccco1` gave ALDH1A1 block 2.5µM, HttQ103 aggreg inactive, HPGD inh inactive, HTT cytoprotect inactive[10 µM], JMJD2E inh inactive and CBFb-RUNX1 inh inactive.
Screening O=C(Nc1ccc(N2CCOCC2)cc1)c1cc2ccccc2o1 returned ALDH1A1 block inconclusive, HttQ103 aggreg inactive, HPGD inh inactive, HTT cytoprotect inactive[10 µM], JMJD2E inh inconclusive and CBFb-RUNX1 inh inactive.
`C1CCc2nnc(-c3nnc4n3CCCCC4)n2CC1` gave ALDH1A1 block inactive, HttQ103 aggreg inactive, HPGD inh inactive, HTT cytoprotect inactive[10 µM], JMJD2E inh inactive and CBFb-RUNX1 inh inactive.
Cc1cc(/C=N/n2cnnc2)c(C)n1-c1cc(Cl)ccc1Cl was read as ALDH1A1 block 22µM, HttQ103 aggreg inactive, HPGD inh inactive, HTT cytoprotect inactive, JMJD2E inh inactive and CBFb-RUNX1 inh inactive.
For CCc1cc(=O)oc2cc(C)cc(O)c12 the results were ALDH1A1 block 4.5µM, HttQ103 aggreg inconclusive, HPGD inh 28µM, HTT cytoprotect inactive, JMJD2E inh inactive and CBFb-RUNX1 inh inactive.
For CCOC(=O)C1CCCN(Cc2c(C(=O)N3CCCCC3)nc3c(C)cccn23)C1 (stereo unspecified) the results were ALDH1A1 block inconclusive, HttQ103 aggreg inactive[9.22 µM], HTT cytoprotect inactive[10 µM], JMJD2E inh inactive and CBFb-RUNX1 inh inactive.
For Clc1ccccc1CSc1ncn(-c2ccccc2)n1 the results were ALDH1A1 block inactive, HttQ103 aggreg inactive, HPGD inh 18µM, HTT cytoprotect inactive[10 µM], JMJD2E inh inactive and CBFb-RUNX1 inh inconclusive.
For COc1cc(/C=C2\C(=O)N(CCC#N)N=C2C)c(Br)cc1OC(C)C the results were ALDH1A1 block inactive, HttQ103 aggreg inactive, HPGD inh 8.9µM, HTT cytoprotect inactive[10 µM], JMJD2E inh inactive and CBFb-RUNX1 inh inactive.
For Nc1ccccc1SCC1CSc2nc3ccccc3c(=O)n21 (stereo unspecified) the results were ALDH1A1 block inconclusive, HttQ103 aggreg inactive, HTT cytoprotect inactive, JMJD2E inh inactive and CBFb-RUNX1 inh inactive.
CCn1c(=O)c(C(=O)Nc2nc3ccccc3[nH]2)c(O)c2ccccc21 was read as ALDH1A1 block inactive, HttQ103 aggreg 10µM, HPGD inh inactive, HTT cytoprotect inactive, JMJD2E inh inactive and CBFb-RUNX1 inh inconclusive.
